The record followed here is PubChem BioAssay AID651690 (Sanford-Burnham Center for Chemical Genomics, 2012).

The list shows a part of the results. The source made the active and inactive calls. Rule as the data show it: active = inhibition mostly above about 32% (no sharp cut-off); inactive = mostly below about 29%.

The test concerns the target Sentrin-specific protease 1 (Homo sapiens) (UniProt Q9P0U3). Description: SENP1 SUMO protease blockers by rate readout – biochemical, kinetic FRET, single concentration, confirmation (AID 651690).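 Also: 0% = DMSO with enzyme and 100% = no enzyme substrate only.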 To be noted: recombinant SENP1, CyPet-SUMO1-YPet FRET kinetic cleavage; at 10 µM; stronger effect = higher value.

Sequence of Sentrin-specific protease 1 (Homo sapiens) (Q9P0U3 419-644 limits assumed): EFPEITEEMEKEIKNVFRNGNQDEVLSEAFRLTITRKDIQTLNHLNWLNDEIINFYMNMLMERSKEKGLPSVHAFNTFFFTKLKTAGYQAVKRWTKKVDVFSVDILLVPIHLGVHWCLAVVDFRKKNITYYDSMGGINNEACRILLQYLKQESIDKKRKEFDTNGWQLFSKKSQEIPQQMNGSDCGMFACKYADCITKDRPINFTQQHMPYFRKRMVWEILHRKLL

For the compound `COc1ccccc1N=Nc1c(O)[nH]c(=S)[nH]c1=O`, the inhibition (usually how much of the control response was suppressed) is 31.3% (inactive).
